Data taken from PubChem BioAssay (NCI).
About 83,000 compounds went through this panel and 20% of them were active in at least one assay; those are over-represented in the sample as a whole.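 Note: values are percent growth. 100 is the growth of untreated cells, values between 100 and 0 indicate rising inhibition; between -100 and 0 indicates cell death.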 Unmarked numbers belong to inactive results. Activity calls are given as the source filed them. Rule for the calls: active = growth percent below 10; inactive = the rest.

How the values were obtained:
Assay in all cases: NCI-60 one-dose screen, 48 h (100 = growth as untreated, 0 = no growth, -100 = all killed)
NCI-H460 lung = settings: 10 µM unless noted
K-562 leukemia = settings: 10 µM unless noted
MALME-3M melanoma = settings: 10 µM unless noted
RXF 393 renal = settings: 10 µM unless noted
M14 melanoma = settings: 10 µM unless noted
HCT-15 colon = settings: 10 µM
SNB-75 CNS = settings: 10 µM unless noted
SNB-19 CNS = settings: 10 µM unless noted
SK-MEL-5 melanoma = settings: 10 µM unless noted
ACHN renal = settings: 10 µM unless noted
SR leukemia = settings: 10 µM
OVCAR-8 ovarian = settings: 10 µM unless noted
IGROV1 ovarian = settings: 10 µM
OVCAR-3 ovarian = settings: 10 µM unless noted
BT-549 breast = settings: 10 µM
MDA-MB-435 melanoma = settings: 10 µM unless noted
SW-620 colon = settings: 10 µM unless noted
HCC-2998 colon = settings: 10 µM unless noted
COLO 205 colon = settings: 10 µM
OVCAR-4 ovarian = settings: 10 µM unless noted

| SMILES | growth (NCI-H460 lung) | growth (K-562 leukemia) | growth (MALME-3M melanoma) | growth (RXF 393 renal) | growth (M14 melanoma) | growth (HCT-15 colon) | growth (SNB-75 CNS) | growth (SNB-19 CNS) | growth (SK-MEL-5 melanoma) | growth (ACHN renal) | growth (SR leukemia) | growth (OVCAR-8 ovarian) | growth (IGROV1 ovarian) | growth (OVCAR-3 ovarian) | growth (BT-549 breast) | growth (MDA-MB-435 melanoma) | growth (SW-620 colon) | growth (HCC-2998 colon) | growth (COLO 205 colon) | growth (OVCAR-4 ovarian) |
| --- | --- | --- | --- | --- | --- | --- | --- | --- | --- | --- | --- | --- | --- | --- | --- | --- | --- | --- | --- | --- |
| CC(=O)O[C@H]1CCC2(C)C(=CCC3C2CCC2(C)/C(=N/OC(=O)c4ccc(N(CCCl)CCCl)cc4)CCC32)C1 (some centres not stated) | 21% | 5% (active) | 92.2% | 44.1% | 59.4% | 55.2% | 22.5% | 37.7% | 73.2% | 46.4% | -24.9% (active) | 56.4% | 11.6% | 53.5% | 51.4% | 47.1% | 84.1% | 80.3% | – | – |
| C/C(=N/OC(=O)N(C)C)c1ccc(Cl)cc1Cl | 104% | 106% | 97.6% | 112% | 106% | 105% | 79.2% | 103% | 103% | 98.7% | 87.2% | 106% | 104% | 99.5% | 97% | 96% | 106% | 102% | 110% | 113% |
| O1[As]2O[As]3O[As]1O[As](O2)O3 | 3.94% (active) | – | -15% (active) | -47.6% (active) | -24.2% (active) | -23.4% (active) | – | -2.55% (active) | -91.5% (active) | – | – | 4.6% (active) | 14.6% | -35.3% (active) | -12.1% (active) | – | 4.74% (active) | 23.3% | – | 26.1% |
| CC(C)(C)NCC(O)c1ccccc1Cl (configuration not stated) | 6.76% (active) | 17.5% | 35.8% | -19.8% (active) | -12.8% (active) | 58.9% | -24.4% (active) | – | – | 53.7% | – | 9.87% (active) | 45.5% | -25.7% (active) | 35.2% | -52.5% (active) | 22% | -28.8% (active) | 5.34% (active) | 60.3% |
| Cn1cnnc1[S-].[Au+].c1ccc([PH+](c2ccccc2)c2ccccc2)cc1 | 58.5% | 1.84% (active) | -38.1% (active) | -78.6% (active) | -11.9% (active) | -67.4% (active) | -62.3% (active) | – | -9.96% (active) | -42.3% (active) | 4.41% (active) | 20.3% | -1.4% (active) | -81.2% (active) | 36.8% | 11.1% | -49.3% (active) | 48.3% | -10% (active) | 38.9% |
| CNC(=O)O/N=C(/C)c1ccc(Cl)cc1 | 113% | 92.9% | 101% | 110% | 98.7% | – | 87.4% | 112% | 101% | 129% | 90% | 102% | 101% | 114% | 91.1% | 98.3% | 117% | 105% | – | 97.3% |
| O=C(O)CNC(=O)c1ccccc1 | 103% | – | 133% | 102% | 99.4% | 98% | 93.7% | 98.6% | 98.9% | 102% | – | – | 105% | 105% | 97.5% | – | 99.7% | 98.9% | 104% | 105% |
| CCOC(=O)C1(c2ccccc2)CCN(CC(=O)c2ccc(NC(C)=O)cc2)CC1 | 112% | 122% | – | 124% | 93.6% | 108% | 114% | 102% | 103% | – | – | – | – | 128% | 97% | 106% | 104% | – | 103% | 122% |
| CCN1CC2(CN(CC)C1=S)C(=O)NC(=O)NC2=O | 100% | 87.5% | 103% | 116% | – | 99.9% | 95.8% | 107% | 106% | 99% | 114% | 101% | 103% | 107% | 91.4% | 103% | 97.4% | 99.7% | 115% | 93.3% |
| N#CC(C#N)=Cc1ccc2ccccc2c1 | – | 102% | – | 96.5% | 104% | 111% | 103% | 106% | 101% | 107% | – | – | – | 117% | 100% | 114% | – | – | 110% | 110% |
| CC(=O)O[C@H]1CCC2C3CCC4=C/C(=N/O)CCC4(C)C3CCC21C (some centres not stated) | 89.6% | 45.9% | 94.3% | 102% | 79.9% | 72.3% | 96.4% | 90.7% | 87.4% | 108% | 36.7% | 99.3% | 87.6% | 107% | 84.9% | 20.3% | 74.4% | 83.9% | 107% | – |
